# According to PubChem BioAssay AID449768 (Vanderbilt High Throughput Screening Facility, 2010):
# The campaign covered roughly 110,000 compounds. About 1,400 (1.3%) were called active. The full list was thinned out, with actives kept by preference. Values without a mark were called inactive.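 How the source made its calls: active means Z score or B-score, a plate-position-corrected score, falls beyond the plate's 99.7% confidence bounds, in either direction; inactive means both scores lie inside the 99.7% bounds.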
# Molecular target: Sodium-dependent dopamine transporter (Homo sapiens) (UniProt Q01959)
# Sequence (Q01959 whole entry, looked up): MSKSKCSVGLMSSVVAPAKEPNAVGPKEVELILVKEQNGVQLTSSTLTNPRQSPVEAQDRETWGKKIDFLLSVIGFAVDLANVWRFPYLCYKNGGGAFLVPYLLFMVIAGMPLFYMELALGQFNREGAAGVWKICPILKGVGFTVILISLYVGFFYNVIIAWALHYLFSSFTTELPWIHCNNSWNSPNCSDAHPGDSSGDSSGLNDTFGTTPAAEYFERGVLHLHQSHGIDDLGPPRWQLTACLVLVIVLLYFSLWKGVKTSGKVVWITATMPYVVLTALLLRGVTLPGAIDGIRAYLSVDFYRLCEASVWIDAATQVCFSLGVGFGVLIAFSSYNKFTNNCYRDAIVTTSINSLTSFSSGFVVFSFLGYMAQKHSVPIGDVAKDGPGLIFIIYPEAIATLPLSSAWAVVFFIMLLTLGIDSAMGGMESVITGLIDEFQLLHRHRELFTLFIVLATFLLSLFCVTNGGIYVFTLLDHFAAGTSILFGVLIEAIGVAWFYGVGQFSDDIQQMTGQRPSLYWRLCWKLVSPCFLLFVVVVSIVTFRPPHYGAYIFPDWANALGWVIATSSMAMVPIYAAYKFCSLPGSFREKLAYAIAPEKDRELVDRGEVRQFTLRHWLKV
# Test: modulators of human DAT uptake with cocaine – cell-based, LLC-PK1 hDAT, [14C]-dopamine uptake, MLSMR, cocaine antagonist project, primary screen (AID 449768);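 further: scored against the spread of the other compound wells on the same plate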
# Details: LLC-PK1 hDAT cells, [14C]-dopamine uptake with cocaine IC80; at 10 µM; actives deviate in either direction
row,Structure (SMILES),B-score
1,CCOC(=O)c1sc(NC(=O)c2ccncc2)nc1C,0.297
2,CC(C)n1cnc2c(Nc3cccc(Cl)c3)nc(N(CCO)CCCO)nc21,0.4
3,C=C1CCN([C@H](C(=O)NCc2cc(OC)c(OC)c(OC)c2)C(C)C)S(=O)(=O)c2ccccc21,1.09
4,COC(=O)C(NC(=O)c1ccc(OC)cc1)(Nc1ncc(S(=O)(=O)c2ccc([N+](=O)[O-])cc2)s1)C(F)(F)F (centres undefined),1.29
5,O=C(COc1ccccc1)NCc1ccc2c(c1)OCO2,-0.475
6,CNC(=O)c1[nH]cnc1C(=O)N[C@@H](CC(C)C)C(=O)OCc1ccccc1,-0.0072
7,CCC1(CC)C(=O)C2=C3C1[C@H](C(=O)OC)C=C(C(=O)OC)C[C@H]3[C@H]1C(=O)N(Cc3ccccc3)C(=O)[C@H]1[C@H]2C (some centres undefined),0.0892
8,COc1ccc(CN2[C@@H](CC(=O)O)c3cc(F)ccc3S2(=O)=O)cc1,1.13
9,CC(=O)Oc1ccc(C(=O)Nc2nccs2)cc1,-1.53
10,C=C1CCN([C@@H](Cc2ccccc2)C(=O)N2CCOCC2)S(=O)(=O)c2ccccc21,-0.0232
11,Cn1c(=O)cc(OCCCC(=O)N2CCN(Cc3ccc4c(c3)OCO4)CC2)c2ccccc21,-0.011
12,O=C1c2ccccc2S(=O)(=O)c2cc(N3CCN(c4ccccn4)CC3)ccc21,0.34
13,Cc1ccc(NC(=O)CCN2CCc3ccccc3C2)cc1,2.16 (active)
14,CCCn1c(SCC(=O)Nc2cccc(C(=O)OCC)c2)nnc1-c1ccoc1C,-0.483
15,CCOC(=O)c1ccc(NC(=O)c2c(NCc3ccccc3)[nH]c(=O)[nH]c2=O)cc1,-0.0313
16,CCCNC(=O)Nc1ccccc1C(=O)Nc1ccc(OC)cc1,1.39
17,C#CCOCCOCCOCCNc1nc(N2CCN(C(=O)[C@H](CCC(=O)O)n3cc(C(N)CO)nn3)CC2)nc(N2CCN(C(=O)[C@H](CCCCN)n3cc(C(N)CC(C)C)nn3)CC2)n1 (some centres undefined),-0.496
18,COC(=O)[C@H](Cc1ccccc1)NC(=O)Nc1ccc(S(N)(=O)=O)cc1,0.0225
19,CC1(OC(=O)CCc2ccccc2)C(=O)C=C2C=C(c3ccc(C#N)cc3)N(CCc3ccccn3)C=C2C1=O (centres undefined),-1.62
20,O=C(Cn1nnc(-c2ccccc2)n1)NCc1ccc2c(c1)OCO2,0.156
21,Cc1ncn(C23CC4CC(CC(O)(C4)C2)C3)n1,-8.14 (active)

row,Structure (SMILES),B-score
1,COC(=O)c1sc(NC(=O)c2ccc(OC)cc2OC)nc1C,-0.655
2,CCOC(=O)N1CCN(C(=O)c2ccc3c(c2)N(Cc2ccc(C)cc2)CCS3)CC1,0.333
3,O=C(Nc1ccccc1[N+](=O)[O-])C1C(c2ccccc2)=C1c1ccccc1,-0.499
4,COC(=O)C1=C(C(=O)OC)[C@@H]2N(C)c3ccccc3[C@@]23C[C@@H](C(=O)OC)N(C(C)=O)C3=N1,-0.544
5,COc1ccc(F)cc1S(=O)(=O)Nc1ccc2c(c1)OCO2,-0.037
6,CC(C)=CCc1c(O)c(CC=C(C)C)c2occ(-c3ccc(O)cc3)c(=O)c2c1O,1.79
7,O=C(Cn1cnc2c(cnn2-c2ccccc2)c1=O)NCc1ccccc1,-0.925
8,Cc1ccc(OCC(=O)Nc2ccc(-c3nc4ncccc4o3)cc2)cc1,-8.77 (active)
9,CCOC(=O)CNC(=O)CSc1nnc(COc2ccc(Cl)cc2)n1CC,0.0208
10,O=C(Nc1ccon1)c1cccc(Cl)c1,0.0619
11,Cc1ccc(-c2cc(=O)c3ccc(F)cc3[nH]2)cc1,0.343
12,CCOC(=O)C1=C(C)NC(C)=C(C(=O)OCC)C1c1ccccn1,-1.62
13,O=S(=O)(c1cccc(-c2nnc(SC(F)F)n2-c2ccccc2)c1)N1CCCCC1,-7.23 (active)
14,Cc1cc(C)cc(NC(=S)NCCc2c[nH]c3ccccc23)c1,2.31
15,Cc1ccc(/C=N/NC(=O)C2=NNC(c3ccccc3)(c3ccccc3)C2)c(O)c1,-0.164
16,O=C(Nc1cccc(-c2nc3ncccc3o2)c1)c1ccco1,0.346
17,COc1cc2[nH]c(=O)n(CCC(=O)NC3CCN(Cc4ccccc4)CC3)c(=O)c2cc1OC,3.31 (active)
18,CCn1c(SCC(=O)Nc2nc3ccc(OC)cc3s2)nnc1-c1ccoc1C,0.56
19,COCC(=O)Nc1nnc(COc2ccccc2)s1,-0.411
20,C#CCO[C@@H]1C[C@H](n2cnc3c(=O)[nH]c(NC(=O)C(C)C)nc32)O[C@@H]1CO,0.438
21,O=C(CC(O)(C(F)(F)F)C(F)(F)F)Nc1ccc(Cl)c(Cl)c1,-6.33 (active)

row,Structure (SMILES),B-score
1,CCCCOC(=O)Nc1nccs1,16.3 (active)
2,CCOC(=O)c1sc(NC(=O)CSc2nc3c(c(=O)n2-c2ccccc2)SCC3)c(C(=O)OCC)c1C,0.723
3,CCc1ccc2ncc(C(=O)c3ccccc3)c(N3CCOCC3)c2c1,2.66 (active)
4,CC1(C)CC[C@]2(C(=O)O)CC[C@]3(C)C(=CCC4[C@@]5(C)CC[C@H](O)C(C)(C)C5[C@H](O)C[C@]43C)[C@@H]2C1 (some centres undefined),1.56
5,COC(=O)COc1cccc2c(=O)n(CC(=O)NCCc3ccc(OC)c(OC)c3)ccc12,-1.43
6,Cc1ccc(C(=O)Nc2ccccc2C(=O)NC2CCCCC2)cc1S(=O)(=O)N1CCOCC1,-0.00206
7,COC(=O)C1=C[C@@H](C(=O)OC)[C@@H]2C3=C(C(=O)[C@]2(C)NC(=O)c2ccccc2)[C@H](C)n2c(=O)n(C)c(=O)n2[C@@H]3C1,-0.415
8,Cc1ccc(C(=O)N/N=C/c2sc(=O)n(Cc3cccc(C(=O)O)c3)c2Cl)cc1,0.653
9,Cc1cn(C)c(=O)n(C)c1=O,-1.72
10,CCOC(=O)/C=C/CN(C(=O)OC(C)(C)C)S(=O)(=O)N1CC=CC1,-1.8e-05
11,O=C(Cc1cccc2ccccc12)Nc1ccc2oc(-c3ccccc3)nc2c1,-7.38 (active)
12,O=C1NC[C@@H](Cc2ccc(O)cc2)N(CCc2cccc(F)c2)C1=O,0.0299
13,CCO[C@H]1OC(C(=O)Nc2ccccc2)=C[C@@H](C2CC2)[C@@H]1CCCO,-0.987
14,O=C(O)C1=C[C@H](c2cccs2)C[C@H](OCCCCO)O1,-0.012
15,Cc1ccc(Cn2nnc3c(=O)n(CC(=O)N4CCCCC4)cnc32)cc1,0.247
16,COC(=O)c1ccc(C(NC(=O)OCc2ccccc2)/C(F)=C/[C@@H](C)C(=O)O)cc1 (some centres undefined),-0.297
17,O=[N+]([O-])c1ccccc1NCc1ccc(Cl)cc1,-0.347
18,O=C(NCCC1=CCCCC1)C1CCN(Cc2cnn(-c3ccccc3)c2-n2cccc2)CC1,3.85 (active)
19,COC(C[C@@H](O)[C@H](C)[C@H](O)COCc1ccccc1)OC,-0.281
20,CC(C)(C)Oc1ccccc1Nc1nc(NCCO)nc(N2CCCC2)n1,1.65
21,COC(=O)C(C)n1cnc2c(nnn2-c2cccc(Cl)c2)c1=O (centres undefined),-0.668

row,Structure (SMILES),B-score
1,CCCCCC(=O)Nc1ccc2oc(-c3ccncc3)nc2c1,1.15
2,C/C=C(/C)C(=O)Nc1cccc(C2=NOC3(C2)C[C@@H](C(N)=O)N(C(=O)C2(C)CC2)C3)c1 (some centres undefined),-0.445
3,Cc1ccc(S(=O)(=O)Oc2ccc(/C=N/NC(=O)c3c(Cl)cnn3C)cc2)cc1,-7.83 (active)
4,Cc1nc(SCC(=O)N2CC(=O)Nc3ccccc32)c2c(C)c(C)sc2n1,2.75 (active)
5,CC(=O)Nc1nonc1-c1nc2ccccc2n1Cc1ccccn1,3.49 (active)
6,NC(=O)CC[C@@H]1NC(=O)[C@H](CO)NC(=O)c2cc([N+](=O)[O-])cc(I)c2NCC[C@@H](C(N)=O)NC1=O,-0.848
7,C#CCOCCOCCOCCNc1nc(N2CCN(C(=O)[C@H](Cc3ccc(O)cc3)n3cc(C(N)CC(C)C)nn3)CC2)nc(N2CCN(C(=O)[C@H](CCC(=O)O)n3cc(C(N)[C@H](C)CC)nn3)CC2)n1 (some centres undefined),-0.0315
8,CCOc1ccc(-c2nnn(CC(=O)N3CCN(c4ccc(OC)cc4)CC3)n2)cc1OCC,-0.869
9,FC(F)(F)c1nnc2sc(-c3ccco3)nn12,-0.943
10,CNC(=O)CN1C(=O)c2ccccc2S1(=O)=O,-0.143
11,Cc1nnc2sc(-c3ccco3)nn12,-0.595
12,COc1ccc(C(CC(=O)N2CCN(c3ccccc3)CC2)c2c(O)cc(OC)cc2OC)cc1 (centres undefined),1.37
13,Nc1nonc1-c1nc2ccccc2n1CCC(=O)O,0.142
14,CCOC(=O)CNC(=O)CSc1nc2cccnc2n1CC,-8.17 (active)
15,OCC[C@H]1C[C@H](O)[C@@H](O)[C@]2(CCCCO2)O1,-1.31
16,CC(C)(C)n1nc(Cc2cccc3ccccc23)c(C#N)c1N,-0.00603
17,Cc1cccc(NC(=O)c2sc3nc4c(c(-c5ccco5)c3c2N)CCC4)c1,-8.82 (active)
18,CCOC(=O)N1CCN(C(=O)c2ccc(S(=O)(=O)c3ccc(C)cc3)c(NC(C)=O)c2)CC1,-7.14 (active)
19,N/C(=N\OC(=O)Nc1ccc(Cl)c(Cl)c1)c1ncc(C(F)(F)F)cc1Cl,0.438
20,NC(=O)c1sc2nc3c(c(-c4ccccc4)c2c1N)CCC3,0.0164
21,CC[C@@H](C)[C@@H](C(=O)N1CCN(C(=O)OC(C)(C)C)CC1)n1cc(CCC(=O)O)nn1,-0.83
